Data taken from PubChem BioAssay.
Values without a mark were called inactive. Calls of active or inactive are those of the source. Cut-off read from the data, not from the text of the source: active = fold change permeability below about 0.7 or above about 1.3; inactive = in between.

Test: modulators of brain endothelial barrier permeability, primary screen, cell-based, FITC-avidin fluorescence, HTS (AID 1963498); note: test concentration not given here
Conditions: actives lie on both sides

Compound | fold change permeability
CC(C)c1cccc(C(C)C)c1N1C(=O)c2ccc(O)cc2C1=O | 1.6 (active)
N#C/C(=C\c1ccc(-c2cc(Cl)ccc2Cl)o1)C(=O)Nc1cccc2ncccc12 | 2.1 (active)
CNC(=O)Oc1ccc2c(c1)[C@]1(C)CCN(C)[C@@H]1N2C | 0.8
COc1ccc(Oc2c(Cl)cnn(C3c4ccccc4-c4ccccc43)c2=O)cc1 | 1.4 (active)
Oc1ccc(/C=C/c2cc(O)cc(O)c2)cc1 | 1.7 (active)
O=C(NCc1ccc(F)cc1)C1CCN(S(=O)(=O)c2cc(Cl)cc(Cl)c2)CC1 | 1.5 (active)
CC(=O)CCCCn1c(=O)c2c(ncn2C)n(C)c1=O | 1
CN1Cc2sccc2C(c2ccc(O)c(O)c2)C1 (centres undefined) | 1
CCC(=O)Nc1cccc(Oc2nc(Nc3ccc(N4CCN(C)CC4)cc3OC)ncc2Cl)c1 | 1.2
O=[N+]([O-])c1ccc(CSc2ncnc3c2ncn3[C@@H]2O[C@H](CO)[C@@H](O)[C@H]2O)cc1 | 0.8
NC(=O)c1cnccn1 | 0.9
CCCCCN=C(N)N/N=C/c1c[nH]c2ccc(OC)cc12 | 0.9
CN1CCc2cc(Cl)c(O)cc2[C@@H](c2ccccc2)C1 | 0.9
O=c1cc2c(=O)oc3cc(O)c(O)oc3c2c(O)c1O | 1.9 (active)
CCCCN(CCCC)CC(O)c1cc(Cl)cc2c1-c1ccc(Cl)cc1/C2=C/c1ccc(Cl)cc1 (centres undefined) | 0.9
O=C(Nc1nc2ccccc2n1CCN1CCOCC1)c1cccc([N+](=O)[O-])c1 | 1.9 (active)
Cc1cc2nc(NCCCO)n(CC(=O)c3cc(C(C)(C)C)c(O)c(C(C)(C)C)c3)c2cc1C | 1.1
c1cnc(N2CCN(Cc3ccc4c(c3)OCO4)CC2)nc1 | 1
Cc1cccc(C)c1OCC(C)N (centres undefined) | 0.8
Cc1ccc2c(c1CCC(=O)O)CC[C@@H](NS(=O)(=O)c1ccc(Cl)cc1)C2 | 0.8

Compound | fold change permeability
Nc1nc(Cl)nc2c1ncn2[C@@H]1O[C@H](CO)[C@@H](O)[C@H]1O | 0.9
S=C(S)N1CCCC1 | 1
COC(=O)C1=C(C)NC(C)=C(C(=O)OC(C)(C)CN(C)CCC(c2ccccc2)c2ccccc2)C1c1cccc([N+](=O)[O-])c1 (centres undefined) | 1.1
CC1(C)OC(=O)C(c2cccc(F)c2)=C1c1ccc(S(C)(=O)=O)cc1 | 0.9
N[C@H](C(=O)O)c1cc(O)cc(O)c1 | 1.2
N[C@@H](CC(=O)N1CCN(C(c2ccc(F)cc2)c2ccc(F)cc2)CC1)C(=O)N1Cc2ccccc2C1 | 1.1
COc1cc(/C=C(\C#N)C(=O)Nc2nnc(C(F)(F)F)s2)ccc1OCc1ccc(C(F)(F)F)cc1C(F)(F)F | 1.5 (active)
NC(N)=NC(=O)c1nc(Cl)c(N2CCCCCC2)nc1N | 1.1
CC(C)NCC(O)c1ccc(O)c(O)c1 (centres undefined) | 1.4 (active)
CC(C)c1cc(/C=C(\C#N)C(=O)NCCCc2ccccc2)cc(C(C)C)c1O | 0.8
O=C1Nc2nc(-c3c(O)cccc3OCC3CC3)cc([C@@H]3CCCNC3)c2CO1 | 1.6 (active)
Cc1cc(NC(=O)Nc2ccc3c(ccn3C)c2)sn1 | 1.2
O=C(O)CCc1ccc(NCc2cccc(Oc3ccccc3)c2)cc1 | 0.7 (active)
COc1ccccc1OCCNCC(O)COc1cccc2[nH]c3ccccc3c12 (centres undefined) | 1.7 (active)
NS(=O)(=O)c1cc2c(cc1Cl)NC(C1CC3C=CC1C3)NS2(=O)=O (centres undefined) | 1.3 (active)
CCN(CC)CC#CCOC(=O)C(O)(c1ccccc1)C1CCCCC1 (centres undefined) | 1.3 (active)
CC(C)(CO)Cc1cc(C(C)(C)C)c(O)c(C(C)(C)C)c1 | 1.1
COc1ccc(CCn2nnnc2C2(c3ccc(C)cc3)CC2)cc1 | 1.6 (active)
C[C@H](Cc1ccccc1)Nc1ncnc2c1ncn2[C@@H]1O[C@H](CO)[C@H](O)C1O (some centres undefined) | 1.3 (active)
